Results on 26 molecules are retold here after PubChem BioAssay (EPA / NIEHS).

Results filed as inconclusive are left out. Activity calls are given as the source filed them. Rule for the calls: active = hit-call score of the fitted dose curve at least 0.9, where 1 is the maximum; inconclusive = response in the unintended direction; inactive = score below 0.9.

The experiment can be described thus: ACEA_ER_AUC_viability: ACEA Biosciences xCELLigence Real-Time Cell Analysis on Estrogen Receptor Agonism for Viability (AID 2283782).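 Note: continuous compound exposure with impedance area under curve over 80 h; hit means loss of impedance signal meaning reduced cell growth or viability.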 The essentials: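 T-47D; phenol red-free RPMI1640 + 10% CS-FBS; 8 conc., 1:4 serial, max 100 uM final, ≤0.5% DMSO; n = 2; continuous exposure; impedance monitored to 80 h post-dose; AUC vs DMSO.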
As for `CC(C)CCOC(=O)CC(C)C`, the call was inactive.

Consider `C[C@H](CCC(=O)O)[C@H]1CC[C@H]2[C@@H]3CC[C@@H]4C[C@H](O)CC[C@]4(C)[C@H]3CC[C@]12C`, for which the AC50 (commonly the concentration giving half of the maximal activity seen) was 85.2 µM (active).

For `CN(C)CCC=C1c2ccccc2CCc2ccccc21`, the AC50 is 26.2 µM (active).

Turning to `C=C1CC[C@H]2O[C@]2(C)CC[C@@H]2[C@@H]1CC2(C)C`, the outcome was inactive.

With `CCO[Si](CCC#N)(OCC)OCC`, the molecule was called inactive.

Turning to `CN(C)C`, the call was inactive.

For `CCC(=O)OC(C)(C)C1CC=C(C)CC1` (stereo unspecified), the outcome was inactive.

Take `CCCCCCCCOC(=O)c1ccc(O)cc1`: the AC50 was 24.7 µM (active).

As to `CC(C)C(=O)OCC=Cc1ccccc1`, the outcome was inactive.

With `Cc1ccccc1S`, the molecule was classed as inactive.

Consider `NCCCOCCOCCOCCCN`, for which the AC50 was 86.7 µM (active).

Regarding `CC1COC(=O)O1` (stereo unspecified), the molecule was called inactive.

On to `CC(=O)c1ccc(C)cc1`, for which the molecule was classed as inactive.

On to `CCCCCC(=O)O[C@]1(C(C)=O)CC[C@H]2[C@@H]3CCC4=CC(=O)CC[C@]4(C)[C@H]3CC[C@@]21C`, for which the AC50 is 49.8 µM (active).

For `C=CCOCC(O)CO` (stereo unspecified), the result was inactive.

Take `CC(=N[Si](C)(C)C)O[Si](C)(C)C`: the outcome was inactive.

As for `O=C(O)CS`, the molecule was classed as inactive.

For the molecule `O=C(O)c1ccc(C(=O)O)c(C(=O)O)c1`, the result was inactive.

Regarding `CCCCCCCCCCCCOCCOS(=O)(=O)O`, the concentration at half-maximal activity (AC50) is 84.1 µM (active).

Regarding `CC1=CC[C@@H]2C[C@H]1C2(C)C`, the AC50 is 18.7 µM (active).

On to `CC(O)COCC(C)O` (stereo unspecified), for which the outcome was inactive.

In the case of `CC(C)C(=O)c1ccccc1`, the result was inactive.

Regarding `NC(N)=NC(N)=NCCc1ccccc1`, the molecule was called inactive.

In the case of `CCO[Si](CC)(OCC)OCC`, the outcome was inactive.

Take `O=C(Nc1cccc(Cl)c1)OCC#CCCl`: the AC50 was 56.3 µM (active).

Consider `N=C1N=C(N)c2ccccc21`, for which the concentration at half-maximal activity (AC50) is 74 µM (active).
